# Experimental data taken from PubChem BioAssay.
# Active and inactive are the calls of the source.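 Rule for the calls, unless noted: active = inhibition of the reporter signal at or above 50%; inactive = inhibition below 50%.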
# Tests used:
# [1] = inhibitors of TNFa-induced NFkB p65 translocation, primary screen, imaging, HUVEC, MLSMR starter and 10KST1 sets (AID 438;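 active = inhibition above 20% together with a positive visual image hit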;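 note: compound added about 3h40 before a 20 min TNFalpha stimulation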;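 for inhibition: signal is the nuclear over cytoplasmic p65 intensity ratio per well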); details: HUVEC TNFa-induced p65 nuclear translocation; cell count: measured here: nuclei count (cytotoxicity indicator), at 2.08 µM; inhibition: at 2 µM, stronger effect = higher value, 0% TNFa-plus-vehicle, 100% no-TNFa wells
# [2] = reduction of polyQ htt aggregates in cells – imaging, exon1htt(103Q)mCFP cells, high-content imaging, primary screen (AID 483;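 active = visual image review flags a hit and inhibition of aggregation exceeds 20%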;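 note: compound exposure lasted 3 days before fixation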;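 for nuclei count: percent of the per-plate median nuclei count of sample wells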); details: exon1htt(103Q)mCFP cell line, aggregate imaging, at 2 µM; inhibition of aggregation: stronger effect = higher value; nuclei count: measured here: cell count, toxicity
# [3] = endothelial E-selectin expression blockers – imaging, HUVEC, immunofluorescence, MLSMR starter and 10KST1 sets, primary screen (AID 487;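 active = visually confirmed hit in the image check and inhibition above 20%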;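 for inhibition: signal is fraction of cell area covered by stained E-selectin grains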;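 for nuclei count: 100% = median nuclei count of all wells on the same plate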); details: HUVEC TNFalpha-induced E-selectin immunofluorescence imaging, at 2 µM; inhibition: stronger effect = higher value; nuclei count: measured here: cell number, toxicity
# [4] = target: Voltage-gated potassium channel subunit beta-2 (Rattus norvegicus) (UniProt P62483); test: inhibitors of rat Kvbeta2 reductase activity – biochemical, NADPH fluorescence, primary screen (AID 622;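 active = fluorescence slope higher than the sample average by over 3 SD, cut at about -0.22 in these data, passing the limit was not always enough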;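 note: slope of raw intensity against log time taken from 70 to 1610 s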); details: recombinant KvBeta, 4-cyanobenzaldehyde reduction, at 10 µM, stronger effect = higher value
# Voltage-gated potassium channel subunit beta-2 (Rattus norvegicus), sequence (P62483 whole entry, looked up): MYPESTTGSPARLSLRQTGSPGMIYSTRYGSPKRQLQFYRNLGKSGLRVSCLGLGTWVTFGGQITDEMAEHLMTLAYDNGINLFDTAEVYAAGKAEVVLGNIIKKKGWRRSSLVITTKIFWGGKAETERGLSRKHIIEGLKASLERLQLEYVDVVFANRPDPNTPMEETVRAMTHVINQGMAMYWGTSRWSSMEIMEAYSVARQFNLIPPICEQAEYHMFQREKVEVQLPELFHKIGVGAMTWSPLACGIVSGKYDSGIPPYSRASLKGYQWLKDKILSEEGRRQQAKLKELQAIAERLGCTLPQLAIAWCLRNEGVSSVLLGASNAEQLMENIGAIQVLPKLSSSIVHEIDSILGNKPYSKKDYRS
# [5] = target: Voltage-gated potassium channel subunit beta-2 (Rattus norvegicus) (UniProt P62483); test: enhancers of rat Kvbeta2 NADPH turnover – biochemical, NADPH fluorescence, primary screen (AID 623;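 active = NADPH fluorescence slope more negative than the mean of all samples by about 3 SD, 99.7% confidence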;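 note: fluorescence intensity change per second fitted from 20 to 320 s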); details: Recombinant KvBeta, NADPH fluorescence decrease slope, 10 min; at 10 µM; stronger effect = lower value
# [6] = target: Alpha-2C adrenergic receptor (Homo sapiens) (UniProt P18825); test: compounds altering alpha2C-coupled GIRK flux – cell-based, HEK293 alpha2C/GIRK1/2, thallium flux, primary screen (AID 624;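 active = fluorescence slope after compound addition differing from the mean of all screened samples at 99.7% confidence, in either direction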;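 note: slope of fluorescence ratio to pre-addition baseline per second over 15 to 24 s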); details: thallium flux BTC fluorescence, at 10 µM, actives lie on both sides
# Alpha-2C adrenergic receptor (Homo sapiens), sequence (P18825 whole entry, looked up): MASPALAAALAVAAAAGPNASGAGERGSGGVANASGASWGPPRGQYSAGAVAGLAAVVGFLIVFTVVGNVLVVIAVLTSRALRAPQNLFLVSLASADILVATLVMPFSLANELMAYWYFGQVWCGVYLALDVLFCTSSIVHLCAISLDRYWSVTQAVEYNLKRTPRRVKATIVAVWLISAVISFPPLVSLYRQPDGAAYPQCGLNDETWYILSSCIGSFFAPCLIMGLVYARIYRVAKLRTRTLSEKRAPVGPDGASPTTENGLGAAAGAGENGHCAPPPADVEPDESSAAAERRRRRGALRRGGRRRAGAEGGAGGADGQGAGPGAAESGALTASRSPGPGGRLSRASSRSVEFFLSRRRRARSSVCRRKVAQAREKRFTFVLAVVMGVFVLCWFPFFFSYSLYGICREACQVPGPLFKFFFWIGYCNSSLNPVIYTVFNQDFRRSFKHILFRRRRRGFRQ
# [7] = blockers of RIG-like receptor reporter activation – cell-based, Sendai virus stimulus, luciferase, 10K MLSCN set, TLR/RLR signaling modifier project, primary screen (AID 602276;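 active = inhibition at or above 50% at 10 µM; inactive = inhibition below 50%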;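 note: firefly luciferase from ISG56 promoter only with Renilla not read in this screen; 0% = Sendai virus plus DMSO and 100% = medium plus DMSO without virus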); details: HEK293 RL24 IRF3 luciferase reporter, at 10 µM, stronger effect = higher value
# [8] = TLR3 IRF3 reporter activation blockers – cell-based, poly I:C stimulus, luciferase, 10K MLSCN set, primary screen (AID 602277); details: HEK293-TLR3 RL24 IRF3 luciferase reporter, at 10 µM, stronger effect = higher value
Compound,cell count [1],inhibition [1],inhibition of aggregation [2],nuclei count [2],inhibition [3],nuclei count [3],fluorescence slope [4],NADPH fluorescence slope [5],slope [6],inhibition [7],inhibition [8]
COc1ccc(-c2nc3c(n2O)CCC/C3=N\O)cc1,319,-8% (inactive),0.2% (inactive),98.1%,-2.4% (inactive),113%,-0.413 (inactive),-7.6e-05 (inactive),0.00746 (inactive),-16.5% (inactive),-26.8% (inactive)
O=C(NC1CCCCC1)N(Cc1ccccc1)Cc1ccco1,482,6.5% (inactive),0.2% (inactive),90.9%,-214% (inactive),128%,-0.4 (inactive),6.8e-05 (inactive),0.00512 (inactive),-9.22% (inactive),11.3% (inactive)
Cc1cc(NS(=O)(=O)c2ccc(NC(=O)Nc3ccc4c(c3)OCO4)cc2)no1,599,-10.7% (inactive),-12.8% (inactive),108%,-96.1% (inactive),112%,-0.393 (inactive),-5.2e-05 (inactive),0.00596 (inactive),-9.3% (inactive),-20.7% (inactive)
CCOC(=O)N1CCN(C(c2ccc(Cl)cc2)c2sc3nc(C)nn3c2O)CC1 (stereo not drawn),709,-8% (inactive),0.3% (inactive),104%,-25% (inactive),106%,-0.412 (inactive),-3.7e-05 (inactive),0.00503 (inactive),9.66% (inactive),19.5% (inactive)
COc1cccc(OCc2nc3ccccc3[nH]2)c1,596,-4.8% (inactive),3.2% (inactive),102%,-75.3% (inactive),114%,-0.57 (inactive),-9.8e-06 (inactive),0.0079 (inactive),-67.8% (inactive),-190% (inactive)
CCCC(=O)N(c1ccc2oc(=O)sc2c1)S(=O)(=O)c1ccccc1,318,3.5% (inactive),-12.8% (inactive),104%,-45.1% (inactive),80%,-0.61 (inactive),-2.4e-05 (inactive),0.00625 (inactive),14.8% (inactive),17.5% (inactive)
CCOC(=O)C1=C(CS(=O)(=O)c2ccc(F)c(C)c2)NC(=O)NC1c1ccc(O)c(O)c1 (stereo not drawn),619,-0.8% (inactive),8.1% (inactive),112%,-35.7% (inactive),116%,-0.576 (inactive),-2.4e-05 (inactive),0.00703 (inactive),-1.61% (inactive),5.18% (inactive)
Cn1c(C(=O)Nc2ccc3c(c2)OCO3)cc2c(=O)n(C)c3ccccc3c21,683,7% (inactive),-6.4% (inactive),104%,-20.2% (inactive),104%,-0.264 (inactive),-2.8e-06 (inactive),0.00554 (inactive),-13.1% (inactive),-11.2% (inactive)
